The chains are these.
B1: chr8:21961785:21961786:+_ENSG00000158863_ENST00000289921|hu_hu|FALSE|FALSE (ssRNA)
RNA: GGGAGUUCUACAGUCCGACGAUCGCACUGAGGAGAGGGGAGGGUCUGUGACUCCCAAACCCUCGAAUAUUUUAUGAAUCUAAGAGUCCAGACGCAGUUCAUCCACGGAGAUCUGCGCCCCGUCCACACCAACACCCACGUUUGCAACAGAGGAUUGAGCAUCA
B2: chr2:216981417:216981418:+_ENSG00000079246_ENST00000392132|hu_hu|hu_hu_hu_mus_True|8_48 (ssRNA)
RNA: GGGAGUUCUACAGUCCGACGAUCCUGAUACUGGUCCUUGCCAGCAAGGGCAUUAUCAGUGCCAUCUGUGCCAUAGAGGACUAACGCAAUCUCAUCCUUGCUCUCCGAAAAUACCUGUCGUUGGACAAACAUGGUUAUCACUUUCAACAGAGGAUUGAGCAUCA
B3: chr7:65705844:65705845:+_ENSG00000169902_ENST00000304842|hu_mus|hu_hu_hu_mus_False|18_108 (ssRNA)
RNA: GGGAGUUCUACAGUCCGACGAUCAAAAGGAUCUUUAUUACAUAAAUAAGGUGCCGGCUCCCCAUGUUUAACAAUGACCUCCAGAAGGAAGGCUUGCAUGGCAGAAUCUAGCACUUCAUCAGUAACACCCGCCUCAUCCAAGCGCAACAGAGGAUUGAGCAUCA
B4: chr18:43795804:43795805:+_ENSG00000152242_ENST00000321319|hu_hu|FALSE|FALSE (ssRNA)
RNA: GGGAGUUCUACAGUCCGACGAUCCUCCUCCAUCUUCAUUUCAGAAUUUCAAGUUAAAUCAUGGAGUAGAGUCUAGGAAAUGAUAUCAAAGAUGCAACAGGAAAGCAACCUGCGCUCCGCGGCGACUCCGUGCCUUCUCGCUCGCAACAGAGGAUUGAGCAUCA
B5: chr11:100882373:100882374:+_ENSMUSG00000019302_ENSMUST00000044721|mus_mus|mus_mus_mus_hu_True|38_108 (ssRNA)
RNA: GGGAGUUCUACAGUCCGACGAUCUUCCUGGUUAGUGUUGAUUUCCUUCAGUUCAUUUUCAAUCUUCUCAAAAUUGGCCUCUAAGUCAAUCAUGUCCCGAGGGAAGGGAACCUCUGGGUUUUCACCGGUGUCCAUAAUCGGAAUCAACAGAGGAUUGAGCAUCA
B6: chr18:33597908:33597909:-_ENSMUSG00000042834_ENSMUST00000171533|mus_hu|FALSE|FALSE (ssRNA)
RNA: GGGAGUUCUACAGUCCGACGAUCCAUCAAAAGAGUACAUGGAUAAAAUAUAGAGAUAUACAGACAAUUGAUGAACAUAAACUACUAGGUUUGUUACAUCUAAAUGAAAAAAAAGGUGGGGGGGGGACUCUCAGCCUCUGCAAGCAACAGAGGAUUGAGCAUCA
B7: chr9:122046315:122046316:+_ENSMUSG00000038145_ENSMUST00000120173|mus_hu|FALSE|FALSE (ssRNA)
RNA: GGGAGUUCUACAGUCCGACGAUCUAGUUUGGUCUGGGUGUCAAUAACUUCAUAAAGGCGGACGAUGUUAGGAUGCUGCACUAGUUUCAUGCAUCUCACUUCCUGGAAAAGAUGACCAGUAGCUAGAGUGUCCAGUUUUGUCUUCAACAGAGGAUUGAGCAUCA
B8: chr1:46159212:46159213:+_ENSG00000159596_ENST00000372025|hu_mus|hu_hu_hu_mus_True|28_108 (ssRNA)
RNA: GGGAGUUCUACAGUCCGACGAUCUCUGAUCCCACCCAAGAAAGCUAGGAAACCGGCUCCAUAAGCCAUCUGAGUGAAAGCUAGGACGGGGAUAUAAGACUUUGUUAUCAGCAUGACAAGUGGGGGAGCAGUAAAGGGGAUUAACAACAGAGGAUUGAGCAUCA
B9: chr19:16212804:16212805:+_ENSG00000167460_ENST00000300933|hu_mus|hu_hu_hu_mus_False|88_108 (ssRNA)
RNA: GGGAGUUCUACAGUCCGACGAUCAACAAAUAUGCAAUGAAGGAAAGCAUCAAGGAUGAACAGCAUUAAAGCUCAGUCAGAAGGCACAUGGGCAACAAUGAUCACCCCAGCAUUCUCGCUUGGAAUGCUUAAAGACAAUCUGUUCAACAGAGGAUUGAGCAUCA
B10: chr1:46159212:46159213:+_ENSG00000159596_ENST00000372025|hu_mus|hu_hu_hu_mus_True|1_28 (ssRNA)
RNA: B8 RNA with A33U, A143G
B11: chr18:33597908:33597909:-_ENSMUSG00000042834_ENSMUST00000171533|mus_hu|motif|central (ssRNA)
RNA: B6 RNA with U82G, A83G, U85G, A86G
B12: 104520116_104520236_3471_3pUTR_ENSMUSG00000027175_ENSMUST00000111118|mouse|control|control (ssRNA)
RNA: GGGAGUUCUACAGUCCGACGAUCAAGUUAAAAUUCCAGCCUAUGUGAAAAGAGAUACAAUUUAACACAGGUGACAGGACGCUCUGCUGUUAGUUUCCCUACAUCAAAGACUAUUCCAGUACAAUGAACAGGAGGGUUUGGAAGCAACAGAGGAUUGAGCAUCA
B13: chr1:46159212:46159213:+_ENSG00000159596_ENST00000372025|hu_mus|hu_hu_hu_mus_True|28_48 (ssRNA)
RNA: B8 RNA with A33U, G90A
B14: chr1:46159212:46159213:+_ENSG00000159596_ENST00000372025|hu_mus|hu_hu_hu_mus_True|28_58 (ssRNA)
RNA: B8 RNA with A33U, G83A, G84U, C86U
B15: chr2:49628383:49628384:+_ENSMUSG00000026764_ENSMUST00000028102|mus_mus|FALSE|FALSE (ssRNA)
RNA: GGGAGUUCUACAGUCCGACGAUCUUGGUACUGACGGGGUUUGCAGACUUGCCCUGCAAAGGACCCCUCCAUCAGACUCCAAUAGCAGCCAACAGUGGCAACAACAUGAAACAAAGUGAACACAGGUAAACACAAAAUCAUCUUCAACAGAGGAUUGAGCAUCA
B16: chr12:51141157:51141158:+_ENSG00000066084_ENST00000301180|hu_mus|FALSE|FALSE (ssRNA)
RNA: GGGAGUUCUACAGUCCGACGAUCUCAAAGAAAAGCAACAGAAAAUAAAAAAAAAAAAAGAAGUAGUCAUUACCAGAAGGAGGAAAAGACUAGAAGCCUGGGCAAGGCAUGAAGGUGUCUGCUGCAAUUUCAGUACUCGGGACACAACAGAGGAUUGAGCAUCA

Substitutions are numbered along the chain they refer to. Over roughly 24,000 sequences, “enrichment r” has its median near 0.99; the highest 2% begin near 3.7. What follows is part of a selection rich in the highest values, with near analogues and random picks from the rest.

For the experiment, the target named is T1, UNK ZnF1-3 (human, UniProt Q9C0B0 31-174).
T1 sequence: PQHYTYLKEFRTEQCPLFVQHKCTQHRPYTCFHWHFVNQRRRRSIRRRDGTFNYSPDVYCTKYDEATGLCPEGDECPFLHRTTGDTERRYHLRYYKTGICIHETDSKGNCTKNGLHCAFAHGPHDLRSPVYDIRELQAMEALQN
Description: nsRBNS (natural sequence RNA bind-n-seq); RBNS binding buffer (assumed for nsRBNS): 25 mM Tris pH 7.5, 150 mM KCl, 3 mM MgCl2, 0.01% Triton X-100, 500 ug/ml BSA, 20 U/ml SUPERase-In, 4 C; UNK is unkempt and MSI1 is Musashi-1; names of the RNAs are library labels; protein concentration not given here; high values mean tight binding.
B1 came in with a binding signal of 1.03 enrichment R. As for B2, the binding signal stood at 0.64 enrichment R. On to B3, for which the binding signal was 0.624 enrichment R. The result for B4 reads 0.921 enrichment R; that for B5, 0.664 enrichment R; that for B6, 13.4 enrichment R. With B7, the binding signal amounted to 0.873 enrichment R. B8 displayed a binding signal of 1.36 enrichment R. For B9, the binding signal worked out at 1.33 enrichment R.

Molecule B10 had a binding signal of 3.95 enrichment R. In turn, B11 displayed a binding signal of 6.29 enrichment R. The result for B12 reads 1.5 enrichment R; that for B13, 1.5 enrichment R.

As to B14, the binding signal turned out to be 1.32 enrichment R. Regarding B15, the binding signal is 0.994 enrichment R. As for B16, the binding signal is 4.07 enrichment R.

Values taken from paper PMC12136788.
